Compounds with a hit are over-represented: about 17% of the library has one in this group of screens.
ClpP mod: qHTS Assay for Activators of ClpP | Potency, µM (series often up to 57.5 µM), for inactives: top-dose activity change, negative = active | ATP-dependent Clp protease proteolytic subunit (Bacillus subtilis (strain 168)), P80244 | AID 651965, 2013 | purified B. subtilis ClpP, FRET peptide cleavage, 20 min | actives 1.9% (n = 340,000); active = well fitted falling curve with a large enough effect; inconclusive = small, poorly fitted or top-dose-only effect; inactive = no such curve, though single readings can be large or run the other way; note: the source files actives as falling curves though it sought activators and does not explain the sign; nearly all actives have a fitted effect of over 65% in size
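ClpP 10 microg/mL final, pH 8 Tris/KCl buffer with BSA, glycerol, Tween-20; compound pinned in; FRET-FV substrate; RT 20 min; Ex320/Em430; ΔFRET vs ADEP 5.8 microM, DMSO, no enzyme.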
DT40 TDP1 no CPT: qHTS for Inhibitors of human tyrosyl-DNA phosphodiesterase 1 (TDP1): qHTS in cells in absence of CPT; DT40 Tdp1-/- hTDP1 cells, no CPT, ATP luminescence, 48 h; Potency, µM (series often up to 46.2 µM), for the others: at the highest dose activity change, negative = growth inhibition, usual class: inhibitors; actives 15% (n = 420,000); note: % is set by controls: 0 for no effect and ±100 for the full control effect; nearly all actives have a fitted effect of over 55% in size
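Stably hTDP1-transfected Tdp1-null chicken DT40 cells were treated with library compounds minus camptothecin and grown for at least 48 hr at 37 °C, after which cellular ATP was quantified by luminescence.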
DT40 TDP1 CPT: qHTS for Inhibitors of human tyrosyl-DNA phosphodiesterase 1 (TDP1): qHTS in cells in presence of CPT; chicken DT40 Tdp1-/-;hTDP1 cells + 20 nM CPT, ATP luminescence, 48 h; Potency, µM (doses to about 46.2 µM), for the others: at the top dose activity change, negative = growth inhibition, hits mostly inhibitors; actives 12% (n = 420,000); note: % is set by controls: 0 for no effect and ±100 for the full control effect; nearly all actives have a fitted effect of over 55% in size
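Chicken DT40 Tdp1-/- cells stably complemented with human TDP1 were seeded at 400 cells/well in medium containing 20 nM camptothecin, exposed to pin-transferred compounds, and grown at 37 °C for at least 48 hr. Viability was read as ATP luminescence.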
TDP1 inh: qHTS Assay for Inhibitors of Tyrosyl-DNA Phosphodiesterase (TDP1) | recombinant TDP1, AlphaScreen DNA substrate cleavage | Potency, µM (top dose mostly 130 µM), without a hit: top-dose activity change, negative = inhibition, usual class: inhibitors | actives 0.28% (n = 350,000) | AID 485290, 2010; note: % is set by controls: 0 for no effect and ±100 for the full control effect; nearly all actives have a fitted effect of over 40% in size
Target sequence (Q9NUW8 whole entry, looked up): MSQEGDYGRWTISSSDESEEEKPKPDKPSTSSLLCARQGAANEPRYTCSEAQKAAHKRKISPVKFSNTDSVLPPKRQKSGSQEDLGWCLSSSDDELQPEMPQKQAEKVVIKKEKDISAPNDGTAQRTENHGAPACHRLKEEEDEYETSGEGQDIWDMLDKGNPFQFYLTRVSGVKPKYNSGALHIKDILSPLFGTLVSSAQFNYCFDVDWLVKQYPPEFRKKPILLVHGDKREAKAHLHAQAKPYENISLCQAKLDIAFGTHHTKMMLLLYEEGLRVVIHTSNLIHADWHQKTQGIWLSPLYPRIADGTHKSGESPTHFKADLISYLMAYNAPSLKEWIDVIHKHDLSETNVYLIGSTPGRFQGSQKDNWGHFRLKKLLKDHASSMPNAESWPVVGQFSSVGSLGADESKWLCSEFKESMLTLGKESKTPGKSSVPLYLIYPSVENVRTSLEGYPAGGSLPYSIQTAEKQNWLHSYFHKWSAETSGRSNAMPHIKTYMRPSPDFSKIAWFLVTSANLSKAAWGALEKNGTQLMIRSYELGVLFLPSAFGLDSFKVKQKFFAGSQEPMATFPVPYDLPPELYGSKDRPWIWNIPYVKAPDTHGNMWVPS
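AlphaScreen read-out: signal falls as enzyme removes the 3' tyrosine-FITC from a 5'-biotinylated DNA oligo (15 nM, 5 min, RT). Enzyme was E. coli-made recombinant Tdp1 at 1 nM, exposed to compound for 15 min beforehand; beads 10 ug/ml, 10 min.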
* = called active by the depositor; ? = inconclusive; / = not tested or not shown; [ ] = remark or other dose. Unless noted, calls come from the whole dose curve; as a rule, active = well fitted curve in the direction sought with a large enough effect; inconclusive = small, poorly fitted or top-dose-only effect, or another doubt; inactive = no such curve, though single readings can be large; an effect the other way counts as inactive or inconclusive. Potency is the fitted concentration of half-maximal effect.

SMILES	ClpP mod	DT40 TDP1 no CPT	DT40 TDP1 CPT	TDP1 inh
CCCCN1C(=N)N([C@@H](C)CN2CCC[C@H]2CN2C(N)=NC[C@@H]2Cc2ccccc2)C[C@H]1Cc1ccccc1	2%	?	?	-14%
CCc1ccc(NCc2cc3cc(OC)c(OC)cc3n(CC(=O)Nc3cc(C)ccc3C)c2=O)cc1	-17%	/	/	6%
CN1CCN(C2CCCCC2NS(=O)(=O)c2ccccc2)CC1 (stereo unspecified)	-1%	18%	-13%	0%
O=C(NC1CCN(Cc2ccccc2)CC1)c1cc(S(=O)(=O)Nc2ccc(F)cc2)ccc1Cl	1%	15µM*	23µM*	0%
C=CCOc1ccc2c(OC)c3ccoc3nc2c1OC	22µM*	-21%	-7%	2%
CC(C)(C)CC(=O)Nc1nnc(SCC(=O)N2CCCCC2)s1	/	?	-19%	-2%
COc1ccc(-c2oc3ncn4nc(-c5ccccc5Cl)nc4c3c2-c2ccc(OC)cc2)cc1	-13%	5%	-2%	-4%[12.3 µM]
COc1ccc(C(=O)c2cc(C(C)=O)c(Nc3ccccc3)s2)cc1	-26%	26µM*	?	/
CCOC(=O)c1ccc(S(=O)(=O)NNC(=O)Cc2csc(C)n2)cc1	-3%	-4%	-3%	-13%
COc1cccc(NC(=O)N2CCC(CN3CCOCC3)CC2)c1	-1%	-5%	3%	-1%
CCc1ccc2[nH]c(=O)c(CN(CCN3CCCC3)C(=O)NC3CCCCC3)cc2c1	-14%	23µM*	16µM*	-2%
O=C(Nc1ccc(N2CCN(C(=O)c3ccccc3)CC2)cc1)c1ccc(Br)o1	0%	?	16µM*	4%
O=C(O)[C@H](Cc1ccccc1)NC(=O)N1CCN(c2cccc(C(F)(F)F)c2)CC1	-2%	-11%	-7%	/
CCC(CC)NC(=O)c1cc2c(C)nn(Cc3ccccc3Cl)c2s1	-1%	?	23µM*	7%
Cn1c(C(=O)NCc2cccc(F)c2)cc2cc(S(=O)(=O)N3CCCCC3)ccc21	?	23µM*	?	5%
COc1cccc(C2C(=O)N(C3CCCCC3)CC(=O)N2Cc2ccc(Cl)cc2)c1 (stereo unspecified)	2%	?	?	8%
CCc1cc(=O)oc2c(C)c(OCC(=O)Nc3ccc(S(=O)(=O)N(CC)CC)cc3)ccc12	4%	?	?	/
Cc1ccc(OCC(=O)Nc2ccc(N3CCN(C(=O)c4ccco4)CC3)cc2)cc1	0%	23µM*	?	3%
COc1cccc2c(=O)cc(C)n(CC(=O)Nc3ccc(C)c(C)c3)c12	-10%	15µM*	?	0%
Cc1ccccc1CNC(=O)c1oc2c(c1C)-c1[nH]ncc1CC2	?	?	?	6%
CCC1(C)Cc2ccccc2-c2nc(NCCCO)n(-c3ccccc3)c(=O)c21 (stereo unspecified)	3.5µM*	4.1µM*	2.1µM*	0%
Cc1ccc(C(=O)Nc2ncc([N+](=O)[O-])s2)cc1	-4%	18µM*	23µM*	/
Cc1cc(C)n(CC(O)Cn2c(C)c(C)c3ccccc32)n1 (stereo unspecified)	32µM*	-6%	-3%	0%
CC(=O)Nc1cccc(-c2ccnc3c2CC(C(=O)NCc2ccc(N(C)C)cc2)O3)c1 (stereo unspecified)	-6%	18µM*	13µM*	/
CC(C)CCCN1C(N(C)C)=NC[C@@H]1Cc1ccccc1	-1%	21µM*	21µM*	-4%
CCc1ccc(NC(=O)C2=CC(c3cccs3)=NS(=O)(=O)N2C)cc1	0%	16µM*	?	6%
CCOC(=O)C1CCCN(C(=O)CCc2nc3sc4c(c3c(=O)[nH]2)CCCC4)C1 (stereo unspecified)	-2%	-6%	?	-1%[56.1 µM]
N#Cc1cnn(-c2nc3sc4c(c3c(=O)[nH]2)CCCC4)c1N	-7%	15µM*	21µM*	5%
O=C(c1ccccc1)c1ccc2ccccc2c1	/	-20%	-10%	/

Screens as filed in PubChem BioAssay.
